In PubChem BioAssay (NCI):
The panel holds about 83,000 compounds, 20% with a hit somewhere; the sample as a whole holds those more often.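 In brief: 96-well plates, 48 h treatment, single concentration, percent growth endpoint.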 Values without a mark were called inactive. Calls of active or inactive are those of the source. Rule for the calls: active = growth percent below 10; inactive = the rest.

Tested on: HL-60(TB) leukemia
Assay: NCI-60 one-dose screen, 48 h (100 = growth as untreated, 0 = no growth, -100 = all killed)
Details: 10 µM unless noted

SMILES | growth
CCCCN1CCCCn2c1nc1c2c(=O)n(C)c(=O)n1C | 108%
COc1ccc2c(c1)O/C(=C\c1cccc(OCC(=O)Nc3nc4c(s3)CCCC4)c1)C2=O | 27.4%
COc1cc(C(=O)/C=C/c2c(-c3ccc(F)cc3)nc3ncccn23)cc(OC)c1OC | 30.9%
c1ccc(-c2cn(-c3ccccc3)c(-c3ccccc3)n2)cc1 | 40.3%
CS(=O)(=O)Nc1cc(-c2ccc3ncnc(Nc4ccc5c(cnn5Cc5cccnc5)c4)c3c2)cnc1Cl | 33.6%
N#C/C(=C/N1C(=O)/C(=C/c2ccc([N+](=O)[O-])cc2)SC1=S)c1nc2ccccc2s1 | 93.3%
COc1cnc2c(c1)C(=O)c1c-2n(CCCNC(C)C)c(=O)c2cc([N+](=O)[O-])ccc12 | -65% (active)
CN(C)c1ccc2cc(-c3nc4ccccc4s3)c(N)nc2c1 | 0.561% (active)
O=c1c2cccc3c(N4CCCC4)ccc(c32)c2nc3ccccc3n12 | 72%
COC(=O)c1ccc(-n2cc(CCCOS(=O)(=O)c3ccc(F)cc3)nn2)cc1 | 99.6%
C=C(C)[C@@H]1CC[C@]2(C(=O)N3CCN(C)CC3)CC[C@]3(C)[C@H](CC[C@@H]4[C@@]5(C)CC[C@H](O)C(C)(C)[C@@H]5CC[C@]43C)[C@@H]12 | -52.6% (active)
COc1ccc(NC(=O)/C=C/c2ccc(Cl)c(Cl)c2)cn1 | 61.5%
O=C1COCCN1c1ccc(NCc2cn(Cc3ccccc3)c3ccccc23)cc1 | 99.1%
COc1ccc2cc(-c3ccc(-c4ccc(C(=N)N)s4)s3)ccc2c1 | 36.5%
O=S(=O)(NCCNc1nccc(-c2c(-c3cccc(F)c3)nc3occn23)n1)c1ccc(C(F)(F)F)cc1 | 106%
COc1cc(C(=O)N2CCN(c3ccccc3OC)CC2)c(N)cc1OCCCN1CCN(c2ccccc2OC)CC1 | 85.3%
CC(=O)OC[Si](C)(C)c1ccccc1 | 100%
C#CCOc1cccc(Nc2ncnc3cc(NC(=O)C=C)ccc23)c1 | -16.4% (active)
C/C=C(/C)C(=O)OC1C=C(CO)C(=O)C(OC(=O)C(C)(O)C(C)Cl)C1C(C)C (stereo not given) | -25.3% (active)
O=C(CSc1nnnn1-c1ccccc1)Nc1ccc(Oc2ccccc2)cc1 | 110%

SMILES | growth
Cc1ccc(Cn2c(-c3nonc3N)nc3ccccc32)cc1 | 71.8%
Cc1ccc2c(n1)C(=O)C(Br)=C(CC(C)C)C2=O | 58.4%
O=C1/C(=C/c2c[nH]c(=O)[nH]c2=O)SC(=S)N1Cc1ccccc1 | 99.3%
Cc1ccc2nc(/C(C#N)=C(/CCCO)NC(Cc3ccccc3)C(=O)OCc3ccccc3)[nH]c(=O)c2c1 (stereo not given) | 122%
CC(=O)c1c(C)[nH]c(-c2nc3ccc(N4CCN(C)CC4)cc3[nH]2)c1-c1ccc(OCC2CCOCC2)cc1 | -12.9% (active)
Nc1ccc2[nH]c(-c3ccccc3)cc(=O)c2c1 | 88.2%
COc1cccc(/C=C/C(=O)c2c(C)nc3ccccc3c2/C=C/c2ccc(C)cc2)c1OC | 36%
O=C(Cn1cc(CN2CCN(c3ccnc4cc(Cl)ccc34)CC2)nn1)Nc1cccc([N+](=O)[O-])c1 | 102%
Cc1cn(-c2cc(NC(=O)c3cncc(C#Cc4c(N)ncc5ccc(F)cc45)c3)cc(C(F)(F)F)c2)cn1 | 9.54% (active)
COc1cc(/C(C)=C(\c2ccc(Cl)cc2)c2ccc(OCCN(C)C)cc2)ccc1F | 54.4%
Oc1c(Br)c(Br)c(O)c(Br)c1Br | 94.3%
Cc1ccc(CCC(=O)Nc2ncc(Cc3cc(Cl)ccc3Cl)s2)o1 | -40.4% (active)
CCCCC1=C(P(=O)(O)O)N[C@H](C(=O)O)CS1 | 103%
CC1(C)CC[C@]2(C(=O)O)CC[C@]3(C)C(=CC[C@@H]4[C@@]5(C)C/C(=C/c6cccnc6)[C@H](O)C(C)(C)[C@@H]5CC[C@]43C)[C@@H]2C1 | -8.82% [100 µM] (active)
O=C(CC(CC(=O)c1ccccc1)c1ccccn1)c1ccccc1 | 104%
O=[N+]([O-])c1cc([N+](=O)[O-])c(C(F)(F)F)cc1NN=C(c1ccc(O)cc1)c1ccc(O)cc1 | 103%
Cc1ccc(S(=O)(=O)OCC(=O)Nc2ccc(C(=O)O)c(O)c2)cc1 | 60.4%
O=C(N/N=C/c1ccc(Cl)cc1)c1ccccc1Nc1cccc(C(F)(F)F)c1 | 84.7%
CCCCNC(=O)Oc1ccc(/C(=C(\C)c2ccccc2)c2ccc(OCCN3CCCCC3)cc2)cc1 | 49.4%
CSc1nc(=S)c2nc(SC)n(-c3ccccc3)c2[nH]1 | 110%
